# Measured values reported in ChEMBL document CHEMBL3988442, “University of Dundee, Small-Polar-MMV Screening Library” (2021).
# For some assays here: Results with a measured potency or affinity are listed apart.
# Tests used:
# Parameters in all cases: scale not given: direction of the effect not stated beside the values
# [1] = target: Protein translocase subunit SecA (Escherichia coli (strain K12)) (UniProt P10408); assay: Assay to Identify E. coli SecA ATPase Inhibitors; type: functional; conditions: 30 µM
# [2] = target: T1, Ubiquitin-activating enzyme e1, putative (Leishmania donovani (strain BPK282A1)) (UniProt E9BSI1); assay: Leishmania donovani Ubiquitin Activating Enzyme (LdE1); type: functional; conditions: 30 µM
# T1 sequence (whole entry): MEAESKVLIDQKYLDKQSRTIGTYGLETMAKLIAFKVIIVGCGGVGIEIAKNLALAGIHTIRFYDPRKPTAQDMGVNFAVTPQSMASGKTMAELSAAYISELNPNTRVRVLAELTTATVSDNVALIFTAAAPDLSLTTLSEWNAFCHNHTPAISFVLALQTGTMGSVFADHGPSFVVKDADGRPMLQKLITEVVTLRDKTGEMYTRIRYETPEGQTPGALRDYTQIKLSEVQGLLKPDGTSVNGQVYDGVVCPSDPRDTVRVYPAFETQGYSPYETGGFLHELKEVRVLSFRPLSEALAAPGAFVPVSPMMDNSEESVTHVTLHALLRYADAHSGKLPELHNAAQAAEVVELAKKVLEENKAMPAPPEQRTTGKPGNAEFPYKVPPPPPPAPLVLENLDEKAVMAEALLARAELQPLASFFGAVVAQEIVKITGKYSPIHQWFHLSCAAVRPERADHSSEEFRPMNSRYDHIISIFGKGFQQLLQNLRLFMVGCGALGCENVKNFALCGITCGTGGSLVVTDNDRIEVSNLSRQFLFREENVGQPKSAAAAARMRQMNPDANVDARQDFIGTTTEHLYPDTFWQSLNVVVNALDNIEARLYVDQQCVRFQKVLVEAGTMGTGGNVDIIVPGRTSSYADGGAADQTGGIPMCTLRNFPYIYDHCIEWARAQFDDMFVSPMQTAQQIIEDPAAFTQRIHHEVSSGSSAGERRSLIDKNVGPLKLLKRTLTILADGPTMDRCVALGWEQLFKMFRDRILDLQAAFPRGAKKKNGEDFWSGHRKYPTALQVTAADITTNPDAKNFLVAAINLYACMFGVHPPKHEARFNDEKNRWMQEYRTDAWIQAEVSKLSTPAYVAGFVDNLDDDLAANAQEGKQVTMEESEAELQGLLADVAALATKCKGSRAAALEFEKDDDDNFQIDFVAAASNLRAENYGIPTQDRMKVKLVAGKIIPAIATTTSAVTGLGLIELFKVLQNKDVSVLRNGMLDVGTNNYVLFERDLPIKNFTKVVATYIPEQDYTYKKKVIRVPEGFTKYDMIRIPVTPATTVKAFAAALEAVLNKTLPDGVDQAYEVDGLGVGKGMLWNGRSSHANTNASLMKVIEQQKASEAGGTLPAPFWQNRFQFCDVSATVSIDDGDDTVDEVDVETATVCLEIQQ
# [3] = target: AMP-activated protein kinase, AMPK (Homo sapiens) (UniProt P54646+O43741+P54619+Q9UGJ0+Q9Y478+Q13131+Q9UGI9); assay: AMP-dependent Kinase enzyme assay. An in vitro enzyme assay that detects ADP turnover that is directly proportional to AMPK activity. This uses naive AMPK that is activated during the assay with MK-8722; type: functional; conditions: 30 µM
# [4] = target: Sialic acid-binding Ig-like lectin 9 (Homo sapiens) (UniProt Q9Y336); assay: Hs-Siglec9 ALPHAscreen SOP 20170721; conditions: 10 µM
# Trypanosoma cruzi = assay: Trypanosoma cruzi phosphomannomutase and mannose-1-phosphate guanylyltransferase assay; type: functional; conditions: 10 µM
# [5] = target: T2, Arginase-2, mitochondrial (Homo sapiens) (UniProt P78540); assay: in vitro enzyme assay to detect the production of urea directly proportional to the activity of Arginase II; type: functional; conditions: 33.3 µM; note: in the data most compounds retested in dose-response had high values
# T2 sequence (whole entry): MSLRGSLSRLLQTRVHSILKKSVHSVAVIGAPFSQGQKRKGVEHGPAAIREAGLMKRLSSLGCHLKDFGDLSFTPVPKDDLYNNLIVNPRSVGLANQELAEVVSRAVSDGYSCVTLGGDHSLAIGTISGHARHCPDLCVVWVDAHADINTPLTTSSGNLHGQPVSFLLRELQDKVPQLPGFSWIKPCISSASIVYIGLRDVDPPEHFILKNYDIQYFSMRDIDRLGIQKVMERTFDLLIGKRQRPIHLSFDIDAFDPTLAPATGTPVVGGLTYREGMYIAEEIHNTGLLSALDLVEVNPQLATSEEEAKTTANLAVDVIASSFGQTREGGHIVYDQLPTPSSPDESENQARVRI
# [6] = target: T3, Proteasome subunit beta (Trypanosoma cruzi) (UniProt O96673); assay: Trypanosoma cruzi proteasome chymotrypsin-like activity (TcProtChymo) assay.; note: in the data most compounds retested in dose-response had high values; type: functional; conditions: 9.37 µM
# T3 sequence (whole entry): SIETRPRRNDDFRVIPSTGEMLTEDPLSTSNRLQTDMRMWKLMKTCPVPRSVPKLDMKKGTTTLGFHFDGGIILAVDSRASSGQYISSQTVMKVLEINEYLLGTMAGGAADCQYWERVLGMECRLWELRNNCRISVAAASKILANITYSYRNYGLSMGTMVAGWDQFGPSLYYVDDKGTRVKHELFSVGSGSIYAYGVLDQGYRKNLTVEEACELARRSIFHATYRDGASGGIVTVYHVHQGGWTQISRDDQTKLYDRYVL
# Homo sapiens = species: Homo sapiens; assay: To identify inhibition of the IFN signalling (Jak-Stat) pathway via expression of an eGFP reporter gene under the control of an IFN-stimulated response element (ISRE) containing MxA promoter.; type: functional; conditions: 30 µM
# [7] = target: T4, Tyrosyl-tRNA synthetase, putative (Trypanosoma cruzi (strain CL Brener)) (UniProt Q4DSP6); assay: Trypanosoma cruzi tyrosyl tRNA synthetase (TcYRS) _High Tyrosine SOP; type: functional; conditions: 30 µM; note: in the data most compounds retested in dose-response had high values
# T4 sequence (whole entry): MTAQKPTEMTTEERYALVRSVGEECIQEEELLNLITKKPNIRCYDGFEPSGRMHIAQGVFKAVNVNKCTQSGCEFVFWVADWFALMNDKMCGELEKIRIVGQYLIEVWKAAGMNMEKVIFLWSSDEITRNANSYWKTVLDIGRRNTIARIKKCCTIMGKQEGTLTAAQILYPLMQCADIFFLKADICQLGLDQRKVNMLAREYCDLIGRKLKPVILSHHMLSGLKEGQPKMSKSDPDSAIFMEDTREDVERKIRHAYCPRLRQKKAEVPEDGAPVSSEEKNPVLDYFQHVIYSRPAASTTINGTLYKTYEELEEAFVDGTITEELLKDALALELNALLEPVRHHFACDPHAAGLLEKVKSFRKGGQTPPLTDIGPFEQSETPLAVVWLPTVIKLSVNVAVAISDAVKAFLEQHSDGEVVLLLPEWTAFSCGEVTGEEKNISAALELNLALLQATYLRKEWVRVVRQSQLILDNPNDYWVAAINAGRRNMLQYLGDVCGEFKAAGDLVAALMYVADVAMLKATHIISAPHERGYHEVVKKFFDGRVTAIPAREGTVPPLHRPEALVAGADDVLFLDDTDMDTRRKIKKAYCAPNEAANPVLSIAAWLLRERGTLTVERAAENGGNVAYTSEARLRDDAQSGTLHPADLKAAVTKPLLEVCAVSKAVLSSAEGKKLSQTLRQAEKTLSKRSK
# [8] = target: T4, Tyrosyl-tRNA synthetase, putative (Trypanosoma cruzi (strain CL Brener)); assay: Trypanosoma cruzi tyrosyl tRNA synthetase (TcYRS) SOP; type: functional; conditions: 30 µM
# [9] = target: Chromo domain-containing protein 1 (Saccharomyces cerevisiae (strain ATCC 204508 / S288c) (Baker's yeast)) (UniProt P32657); assay: ScCHD-1 Enzyme Inhibition Assay; type: functional; conditions: 30 µM; note: in the data most compounds retested in dose-response had high values
# Sequence of Chromo domain-containing protein 1 (Saccharomyces cerevisiae (strain ATCC 204508 / S288c) (Baker's yeast)) (P32657 whole entry, the tested form may be a part): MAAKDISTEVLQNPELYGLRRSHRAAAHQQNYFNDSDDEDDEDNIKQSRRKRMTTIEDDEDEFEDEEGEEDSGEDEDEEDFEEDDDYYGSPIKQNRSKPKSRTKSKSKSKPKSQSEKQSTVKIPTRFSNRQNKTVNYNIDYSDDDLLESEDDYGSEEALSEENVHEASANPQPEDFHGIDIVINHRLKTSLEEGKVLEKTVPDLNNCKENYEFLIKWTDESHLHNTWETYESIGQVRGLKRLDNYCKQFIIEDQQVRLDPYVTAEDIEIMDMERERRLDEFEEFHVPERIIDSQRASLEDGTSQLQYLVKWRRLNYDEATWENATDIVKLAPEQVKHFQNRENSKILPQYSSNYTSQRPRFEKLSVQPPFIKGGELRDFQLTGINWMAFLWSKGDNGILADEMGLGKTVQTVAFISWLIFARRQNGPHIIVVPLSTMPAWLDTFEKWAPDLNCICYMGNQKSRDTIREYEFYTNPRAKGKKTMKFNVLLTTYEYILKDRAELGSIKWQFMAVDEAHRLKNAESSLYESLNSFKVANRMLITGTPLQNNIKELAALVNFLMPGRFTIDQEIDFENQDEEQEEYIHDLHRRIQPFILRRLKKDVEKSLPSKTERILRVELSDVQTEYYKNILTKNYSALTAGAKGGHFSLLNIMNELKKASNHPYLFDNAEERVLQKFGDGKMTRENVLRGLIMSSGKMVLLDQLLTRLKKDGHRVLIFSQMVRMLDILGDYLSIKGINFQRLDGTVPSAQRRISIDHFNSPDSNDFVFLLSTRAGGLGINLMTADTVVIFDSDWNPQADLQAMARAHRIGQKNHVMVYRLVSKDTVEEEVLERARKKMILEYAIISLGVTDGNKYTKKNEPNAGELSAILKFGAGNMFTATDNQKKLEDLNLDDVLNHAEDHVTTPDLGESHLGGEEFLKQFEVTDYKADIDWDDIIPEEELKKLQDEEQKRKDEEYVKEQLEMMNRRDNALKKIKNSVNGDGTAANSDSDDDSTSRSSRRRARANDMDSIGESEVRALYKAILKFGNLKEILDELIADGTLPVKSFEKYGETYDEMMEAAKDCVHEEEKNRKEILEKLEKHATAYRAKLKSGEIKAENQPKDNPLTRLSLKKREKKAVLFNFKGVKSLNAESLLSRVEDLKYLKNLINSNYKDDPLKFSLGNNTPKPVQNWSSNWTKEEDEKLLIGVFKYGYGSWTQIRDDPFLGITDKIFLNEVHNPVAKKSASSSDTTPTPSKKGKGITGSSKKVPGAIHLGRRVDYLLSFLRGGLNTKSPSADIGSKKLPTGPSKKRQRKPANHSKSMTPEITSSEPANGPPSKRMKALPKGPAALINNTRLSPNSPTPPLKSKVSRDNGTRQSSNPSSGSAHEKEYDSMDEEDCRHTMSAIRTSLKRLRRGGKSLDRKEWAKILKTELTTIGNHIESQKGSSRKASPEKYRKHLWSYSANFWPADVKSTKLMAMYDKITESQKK
# Sequence of Protein translocase subunit SecA (Escherichia coli (strain K12)) (P10408 whole entry): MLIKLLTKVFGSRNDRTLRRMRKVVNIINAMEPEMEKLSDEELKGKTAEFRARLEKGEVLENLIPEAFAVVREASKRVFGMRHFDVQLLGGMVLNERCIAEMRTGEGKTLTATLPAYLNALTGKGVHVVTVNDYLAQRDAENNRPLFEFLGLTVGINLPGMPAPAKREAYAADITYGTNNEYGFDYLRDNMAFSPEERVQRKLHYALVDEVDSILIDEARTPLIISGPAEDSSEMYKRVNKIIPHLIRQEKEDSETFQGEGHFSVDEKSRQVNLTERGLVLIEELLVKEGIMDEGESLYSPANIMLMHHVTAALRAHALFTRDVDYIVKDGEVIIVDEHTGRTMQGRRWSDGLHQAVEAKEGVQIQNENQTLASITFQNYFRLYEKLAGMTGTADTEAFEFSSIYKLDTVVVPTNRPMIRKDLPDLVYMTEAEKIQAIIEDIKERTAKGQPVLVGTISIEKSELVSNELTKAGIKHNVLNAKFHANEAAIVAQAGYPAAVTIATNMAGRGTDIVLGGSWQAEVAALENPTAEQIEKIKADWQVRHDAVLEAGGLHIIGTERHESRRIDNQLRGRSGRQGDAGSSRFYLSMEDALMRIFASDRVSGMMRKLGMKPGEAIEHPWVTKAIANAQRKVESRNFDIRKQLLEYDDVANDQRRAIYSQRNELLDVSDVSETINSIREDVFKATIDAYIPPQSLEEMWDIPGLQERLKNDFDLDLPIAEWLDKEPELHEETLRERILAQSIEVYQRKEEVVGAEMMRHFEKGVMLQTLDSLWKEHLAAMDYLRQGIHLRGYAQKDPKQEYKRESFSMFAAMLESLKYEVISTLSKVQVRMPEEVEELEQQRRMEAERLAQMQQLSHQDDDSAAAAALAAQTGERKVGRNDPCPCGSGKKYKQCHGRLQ
# Sequence of Sialic acid-binding Ig-like lectin 9 (Homo sapiens) (Q9Y336 whole entry): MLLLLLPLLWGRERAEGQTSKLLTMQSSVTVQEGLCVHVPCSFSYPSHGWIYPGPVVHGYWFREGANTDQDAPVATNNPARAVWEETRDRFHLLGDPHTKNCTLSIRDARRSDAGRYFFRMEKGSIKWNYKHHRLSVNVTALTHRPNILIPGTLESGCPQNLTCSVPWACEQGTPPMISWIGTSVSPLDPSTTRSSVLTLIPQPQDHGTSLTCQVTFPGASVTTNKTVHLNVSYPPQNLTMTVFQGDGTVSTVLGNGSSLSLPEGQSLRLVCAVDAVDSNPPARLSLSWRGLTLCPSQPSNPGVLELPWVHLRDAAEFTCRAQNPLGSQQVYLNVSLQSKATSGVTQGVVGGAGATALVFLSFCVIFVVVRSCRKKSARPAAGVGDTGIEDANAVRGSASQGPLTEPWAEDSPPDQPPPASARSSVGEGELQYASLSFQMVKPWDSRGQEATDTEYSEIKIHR
SMILES,Percent Effect [1],Percent Effect [2],Percent Effect [3],Percent Effect [4],Percent Effect (Trypanosoma cruzi),Percent Effect [5],Percent Effect [6],Percent Effect (Homo sapiens),Percent Effect [7],Percent Effect [8],Percent Effect [9]
CC(CNC(=O)c1cccnc1Oc1cccnc1)N(C)C (stereo unspecified),-0.805%,18.9%,-3.66%,10.5%,6.56%,10%,12.9%,4.67%,4.76%,17.1%,-1.51%
COc1c(C2CCCN2C(=O)c2ccc(Cl)o2)c(C)nn1C (stereo unspecified),-5.93%,13.5%,-4.28%,21.4%,2.93%,4.17%,10.6%,-2.68%,5.94%,18.3%,-0.337%
Cc1nc(CCN(C)C(=O)C2COc3ccccc3C2)no1 (stereo unspecified),-7.54%,13%,-6.34%,19.8%,8.55%,5.52%,16.1%,-0.00401%,5.38%,13.6%,-7.23%
COc1ncccc1C(=O)NCC1Cc2ccccc2O1 (stereo unspecified),-0.887%,5.48%,2.87%,0.0975%,-1.76%,1.36%,21.3%,-1.66%,4.3%,12.5%,-7.46%
O=C(Nc1cnn(CCN2CCOCC2)c1)c1ccccc1O,-4.19%,26.3%,-17.4%,2.22%,3.57%,4.6%,16.9%,-2.35%,6.37%,19.5%,-12.5%
COc1cccc(CNC(=O)CC2CSc3ncc(C)c(=O)n32)c1 (stereo unspecified),-1.02%,15.6%,31.4%,-9.59%,-5.03%,3.23%,13.9%,16.4%,5.29%,3.85%,-9.11%
CN1C(=O)CC(C(=O)O)C12CCN(Cc1ccc(F)cc1Cl)CC2 (stereo unspecified),-3.75%,2.67%,-7.2%,5.97%,3.41%,-0.521%,16%,15.5%,8.2%,13.6%,-3.62%
Cc1cccc(-c2ccc(C(=O)NCC3CCOC3)c(=O)[nH]2)c1 (stereo unspecified),-2.02%,10.8%,-7.21%,7.34%,-0.472%,-4.41%,-0.18%,12.2%,5.42%,11.1%,-8.03%
CCOC(=O)CCC(=O)N1CCC(Oc2ccc(C(F)(F)F)cn2)CC1,-1.66%,7.79%,4.3%,13.1%,-6.41%,-1.94%,14.1%,20.3%,3.17%,11.5%,-5.92%
CC(C)c1nc(C2CCCN2CCCc2nc3ccccc3o2)no1 (stereo unspecified),-2.74%,-8.11%,-9.61%,9.51%,1.42%,-6.81%,-1.62%,5.36%,2.46%,-6.17%,0.486%
CN(C)CC1CSCCCN1C(=O)Nc1ccc(C(C)(C)C)cc1 (stereo unspecified),-1.39%,5.2%,3.67%,12.9%,-9.96%,-5.81%,1.57%,13.1%,4.23%,8.97%,-4.09%
CC(O)CN1CCC(CNCc2cccc(Br)c2)CC1 (stereo unspecified),-6.33%,5.41%,-21.1%,11.5%,-4.25%,-5.61%,-0.721%,11.2%,2.46%,-1.24%,4.26%
COC(=O)N1CCc2ccc(NC(=O)c3cn(C)nn3)cc2C1,-6.1%,10.4%,2.87%,5.76%,2.07%,-49.7%,9.92%,12.5%,5.29%,8.97%,90.7%
CN(C)CC1CSCCCN1C(=O)c1ccc(=O)[nH]c1 (stereo unspecified),-6.61%,2.6%,6.1%,5.73%,-5.82%,0.645%,7.66%,0.342%,-1.06%,3.85%,-3.68%
Cc1cnn(CC2CCCCN2Cc2noc(C3CC3)n2)c1 (stereo unspecified),-2.92%,5.26%,2.62%,2.92%,0%,1.53%,9.86%,14.8%,7.35%,9.76%,-5.92%
CC(C)CN1CCCC2(CCN(C(=O)c3cnccn3)C2)C1 (stereo unspecified),2.12%,-2.6%,-0.541%,2.48%,-4.24%,-3.23%,3.13%,0.321%,3.17%,-3.85%,-5.96%
